This is an account of results in PubChem BioAssay AID623911 (Vanderbilt High Throughput Screening Facility, 2012).

In all, about 2,100 compounds went through this assay and about 770 (37%) were called active. The list shows a part of the results. Unmarked numbers belong to inactive results.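 How the source made its calls: active means by-eye trace score of 1 for enhancers or -1 for inhibitors, so actives lie on both sides (some results past the limit were not filed as active); inactive means score 0, or 3 fluorescent, or 4 baseline rise.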

Chain of G protein-activated inward rectifier potassium channel 2 (Homo sapiens) + G protein-activated inward rectifier potassium channel 1 (Homo sapiens) (P48051 whole entry, looked up): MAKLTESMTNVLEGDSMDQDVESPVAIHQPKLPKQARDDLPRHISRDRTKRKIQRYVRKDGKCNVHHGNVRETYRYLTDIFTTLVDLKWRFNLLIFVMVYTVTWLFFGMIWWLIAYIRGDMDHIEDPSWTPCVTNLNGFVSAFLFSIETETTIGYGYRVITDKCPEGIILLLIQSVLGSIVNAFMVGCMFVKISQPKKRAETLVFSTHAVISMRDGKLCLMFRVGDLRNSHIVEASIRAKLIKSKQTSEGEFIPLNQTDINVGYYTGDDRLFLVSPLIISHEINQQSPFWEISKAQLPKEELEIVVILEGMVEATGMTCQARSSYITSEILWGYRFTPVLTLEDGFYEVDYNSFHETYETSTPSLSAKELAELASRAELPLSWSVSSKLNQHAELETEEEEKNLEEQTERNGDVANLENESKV
Chain of G protein-activated inward rectifier potassium channel 2 (Homo sapiens) + G protein-activated inward rectifier potassium channel 1 (Homo sapiens) (P48549 whole entry, looked up): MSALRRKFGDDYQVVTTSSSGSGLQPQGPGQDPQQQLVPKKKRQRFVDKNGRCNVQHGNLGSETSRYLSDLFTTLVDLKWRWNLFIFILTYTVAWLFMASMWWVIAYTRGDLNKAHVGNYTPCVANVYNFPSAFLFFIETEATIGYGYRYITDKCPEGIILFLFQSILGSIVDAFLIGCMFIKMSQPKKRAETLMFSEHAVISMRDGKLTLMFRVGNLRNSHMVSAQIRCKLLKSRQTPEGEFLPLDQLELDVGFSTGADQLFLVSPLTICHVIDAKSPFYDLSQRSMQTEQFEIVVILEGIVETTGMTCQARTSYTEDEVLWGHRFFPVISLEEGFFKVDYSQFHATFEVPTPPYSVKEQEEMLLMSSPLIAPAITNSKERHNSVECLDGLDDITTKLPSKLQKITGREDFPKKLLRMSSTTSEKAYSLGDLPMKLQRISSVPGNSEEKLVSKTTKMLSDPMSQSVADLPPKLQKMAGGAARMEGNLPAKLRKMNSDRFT

This assay concerns the target G protein-activated inward rectifier potassium channel 2 (Homo sapiens) + G protein-activated inward rectifier potassium channel 1 (Homo sapiens) (UniProt P48051+P48549). Kind of assay: GIRK1/2 thallium flux modulators, retest, confirmation, cell-based, HEK293 rmGlu8/hGIRK1/2, FluoZin-2 (AID 623911). As to conditions: HEK293 rmGlu8/hGIRK1/2, thallium flux FluoZin-2; actives lie on both sides.
With `Cc1nn(C)cc1/C=C1/CC2C3CC=C4CC(O)CCC4(C)C3CCC2(C)C1=O` (stereo not given), the manual score was -1 (active).
Turning to `O=C(Nc1ccc(Cl)cc1)Nc1nccs1`, the manual score is 1 (active).
`O=C(c1ccccc1)c1cn(CC(=O)N2CCOCC2)c2ccccc12`: the manual score is 0.
For `S=C1CN=C(c2ccccc2)c2cc(Cl)ccc2N1`, the manual score is 0.
In the case of `Cc1ccccc1C1=NCC(=S)Nc2ccc(Cl)cc21`, the manual score was 0.
Under `CCN1/C(=C\C=C\C2=[N+](CC)c3ccccc3C2(C)C)C(C)(C)c2ccccc21` stands 3; under `C/C(=N\Nc1ccccc1)c1c(O)n(C)c(=O)n(C)c1=O`, 0; under `O=c1cc(C(F)(F)F)c2cc3c4c(c2o1)CCCN4CCC3`, 3.
Regarding `Fc1ccc(NC2=NCCS2)cc1Cl`, the manual score is 0.
Regarding `C=CCOC(=O)COc1cc(C)cc2oc(=O)c3c(c12)CCC3`, the manual score was 0.
Under `COc1ccc(CC2C(=O)NC(=O)NC2=O)c(OC)c1` stands 0.
On to `O=C(Cc1ccccc1)N1CCN(C/C=C/c2ccccc2)CC1`, for which the manual score was 0.
On to `N=c1sc2c(n1Cc1ccccc1)CCCC2`, for which the manual score was -1 (active).
As to `CCN(CC)CCNCC(=O)Nc1ccc(Cl)cc1C(=O)c1ccccc1`, the manual score was -1 (active).
As for `CNC(=O)OCCc1nccn1C`, the manual score was 0.
As for `O=c1[nH]c(=S)n(CCC2=CCCCC2)c(O)c1C=NCCCn1ccnc1`, the manual score was 3.
Under `CCOC(=O)C(O)(c1ccc(N(CC)S(=O)(=O)c2ccc(C)cc2)cc1)C(F)(F)F` (stereo not given) stands -1 (active); under `O=C(c1cc2ccccn2n1)N1CCC2(CC1)OCCO2`, 0.
Then `CC/C(=C\C=C\[C@@H]1C=C[C@@H]2CCC[C@H]2[C@@H]1C(=O)c1ccc[nH]1)[C@@H]1O[C@@H]([C@@H](C)C(=O)O)CC[C@@H]1C`, with 0; and `CCOC(=O)C1=C(NC(=S)NC(=O)c2ccccc2)c2ccccc2CC12CCCC2`, with 0; and `CCN(c1ccc(C(O)(C(=O)OC)C(F)(F)F)cc1)S(=O)(=O)c1ccc(C)cc1` (stereo not given), with -1 (active).
Under `CC(=NCC1CCCO1)c1c(O)n(-c2ccc(C)cc2)c(=O)[nH]c1=O` (stereo not given) stands 0; under `Nc1c(C(=O)OC2CCCCC2)c2nc3ccccc3nc2n1CC1CCCO1` (stereo not given), 0.
Regarding `CCCCn1c(C)c(C(=O)OCC)c2c(CN3CCOCC3)c(O)ccc21`, the manual score is -1 (active).
Consider `CC(C)CCn1c(=O)c(C(=O)Nc2ccccc2S(N)(=O)=O)c(O)c2ccccc21`, for which the manual score was 0.
As for `CN1/C(=C\C=C\C2=[N+](C)c3ccc4ccccc4c3C2(C)C)C(C)(C)c2ccccc21`, the manual score was 3.
For the compound `Cn1cccc1CNCCc1ccccc1`, the manual score is 0.
Then `CC(C)Oc1cc(-n2c(=S)[nH]c3ccccc3c2=O)c(Cl)cc1Cl`, with 1 (active); and `S=C1CN=C(c2ccccc2Cl)c2cc(Cl)ccc2N1`, with 1 (active).
For the compound `COc1cc(-n2c(=S)[nH]c3ccccc3c2=O)c(Cl)cc1Cl`, the manual score was 1 (active).
As to `CC(C)N1C(=O)/C(=C/C=C/c2ccco2)C(=O)N(Cc2ccco2)C1=O`, the manual score is 0.
Under `Cc1ccc(OCC(=O)NCCN2CCN(C(=O)COc3ccc(C)cc3)CC2)cc1` stands 0.
Consider `Cc1ccc(-c2nc(N(C)C3CCN(C)CC3)c3ccccc3n2)cc1`, for which the manual score was 0.
For `Cc1ccc2nc(N3CCC(C(=O)N4CCC5(CC4)OCCO5)CC3)sc2c1`, the manual score was 0.
Then `c1ccc2c(CNC3CCCCC3)c[nH]c2c1`, with -1 (active).
